Measurements reported in PubChem BioAssay AID743096 (Vanderbilt Specialized Chemistry Center, 2013).
The source made the active and inactive calls.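 The calls were made as follows: active = calcium signal above 60% of the top acetylcholine response at human muscarinic M5 receptors, as a positive modulator; inactive = the rest.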

These molecules were tested against Muscarinic acetylcholine receptor M2 (Homo sapiens) (UniProt P08172) (assay: potentiation of ACh response at M2 – cell-based, human M2, selectivity assay for M5 PAM discovery project (AID 743096)). Conditions: CHO-K1 hM2/Gqi5, calcium flux, ACh EC20 potentiation; series mostly up to 30 µM.
Muscarinic acetylcholine receptor M2 (Homo sapiens), sequence (P08172 whole entry, looked up): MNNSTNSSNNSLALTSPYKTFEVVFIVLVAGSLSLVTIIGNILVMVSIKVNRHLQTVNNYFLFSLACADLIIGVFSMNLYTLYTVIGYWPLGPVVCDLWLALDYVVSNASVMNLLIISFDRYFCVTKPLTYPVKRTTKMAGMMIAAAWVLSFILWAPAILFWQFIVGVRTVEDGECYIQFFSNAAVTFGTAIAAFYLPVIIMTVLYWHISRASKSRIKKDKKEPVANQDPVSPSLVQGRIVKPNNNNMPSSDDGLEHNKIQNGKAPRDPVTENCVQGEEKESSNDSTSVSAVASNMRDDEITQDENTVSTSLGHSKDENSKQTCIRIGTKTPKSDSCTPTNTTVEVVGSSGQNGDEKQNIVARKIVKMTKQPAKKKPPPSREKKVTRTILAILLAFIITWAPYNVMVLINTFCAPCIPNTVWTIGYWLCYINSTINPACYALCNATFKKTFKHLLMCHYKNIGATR

outcome, inactive:
CCN(Cc1ccccc1)C(=O)C1CCN(S(=O)(=O)c2ccc3c(c2)OCCO3)CC1
CCN(Cc1ccccc1C(F)(F)F)C(=O)C1CCN(S(=O)(=O)c2ccc3[nH]ncc3c2)CC1
CCN(Cc1ccccc1Cl)C(=O)C1CCN(S(=O)(=O)c2ccc3[nH]ncc3c2)CC1
CCN(Cc1ccccc1)C(=O)C1CCN(S(=O)(=O)c2ccc(OC)cc2)CC1
CCN(C(=O)C1CCN(S(=O)(=O)c2ccc3[nH]ncc3c2)CC1)[C@H](C)c1ccccc1
CCN(C(=O)C1CCN(S(=O)(=O)c2ccc(OC)cc2)CC1)[C@H](C)c1ccccc1
